Laboratory results: the supplement of paper PMC9262897, “Low-cost anti-mycobacterial drug discovery using engineered E. coli” (Nature Communications, 2022)
Structures can show the parent of a compound that is named as a salt. ± gives the standard deviation of the averaged measurements.

Assays:
Assay in all cases: growth (OD600 after 10 h); higher = more growth (less inhibition)
[1] = test system: E. coli TESEC Alr+ wild-type control; conditions: compound 0.1 mM; raw OD600 reference: median of DMSO wells 0.241, cell-free background 0.041
Protocol: (§1)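 TESEC Mtb Alr E. coli, or the Alr+ wild-type control, in 384-well plates with Prestwick library compounds at 0.1 mM and 1% DMSO, across arabinose induction levels of 1E3 to 1E7 nM. Growth is read as OD600 after 10 h at 37 °C in triplicate biological replicates.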

E. coli TESEC Mtb Alr [2] = conditions: compound 0.1 mM
Protocol: as §1

E. coli TESEC Mtb Asd = conditions: compound 0.1 mM
Protocol: (§2)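 TESEC E. coli strains in which the native enzyme is deleted and replaced by arabinose-inducible Mtb Asd, DapB, CysH or TrpD, each grown in its selective medium. Strains were screened against the Prestwick library at 0.1 mM and 1% DMSO in 384-well format at low and high arabinose induction. Growth is read as OD600 after 10 h in triplicate.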

E. coli TESEC Mtb DapB = conditions: compound 0.1 mM
Protocol: as §2

[3] = test system: E. coli TESEC Alr+ wild-type control; conditions: compound 0.1 mM; raw OD600 reference: median of DMSO wells 0.49, cell-free background 0.052
Protocol: (§3)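 TESEC Mtb Alr E. coli (ΔaraC ΔtolC ΔentC Δalr ΔdadX, arabinose-inducible Mtb Alr) or the Alr+ wild-type control strain, grown in defined M9-fructose medium without D-alanine in 96-well plates with Prestwick library compounds at 0.1 mM and 1% DMSO. Low Alr induction is 0.1 µM arabinose and high induction is 10 mM arabinose.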

E. coli TESEC Mtb Alr [4] = conditions: compound 0.1 mM; remark: listed apart in the source
Protocol: as §3

[5] = arabinose 1000 nM, raw OD600 reference: median of DMSO wells 0.294, cell-free background 0.041
[6] = arabinose 10000 nM, raw OD600 reference: median of DMSO wells 0.264, cell-free background 0.041
[7] = arabinose 100000 nM, raw OD600 reference: median of DMSO wells 0.201, cell-free background 0.041
[8] = arabinose 1000000 nM, raw OD600 reference: median of DMSO wells 0.193, cell-free background 0.041
[9] = arabinose 10000000 nM, raw OD600 reference: median of DMSO wells 0.146, cell-free background 0.041
[10] = arabinose induction (level): High, raw OD600 reference: median of DMSO wells 0.331, cell-free background 0.041
[11] = arabinose induction (level): Low, raw OD600 reference: median of DMSO wells 0.417, cell-free background 0.041
[12] = arabinose induction (level): High, raw OD600 reference: median of DMSO wells […], cell-free background 0.041
[13] = arabinose induction (level): Low, raw OD600 reference: median of DMSO wells 0.227, cell-free background 0.041
[14] = arabinose 100 nM, raw OD600 reference: median of DMSO wells 0.413, cell-free background 0.052
[15] = arabinose 10000000 nM, raw OD600 reference: median of DMSO wells […], cell-free background 0.052

Row | Compound | growth [1] | growth (E. coli TESEC Mtb Alr [2]; [5]) | growth (E. coli TESEC Mtb Alr [2]; [6]) | growth (E. coli TESEC Mtb Alr [2]; [7]) | growth (E. coli TESEC Mtb Alr [2]; [8]) | growth (E. coli TESEC Mtb Alr [2]; [9]) | growth (E. coli TESEC Mtb Asd; [10]) | growth (E. coli TESEC Mtb Asd; [11]) | growth (E. coli TESEC Mtb DapB; [12]) | growth (E. coli TESEC Mtb DapB; [13]) | growth [3] | growth (E. coli TESEC Mtb Alr [4]; [14]) | growth (E. coli TESEC Mtb Alr [4]; [15])
1 | CC[C@]12CCCN3CCc4c(n(c5ccccc45)C(=O)C1)[C@@H]32 [Eburnamonine (-)] | 0.182 ± 0.0061 | 0.238 ± 0.0081 | 0.257 ± 0.0031 | 0.144 ± 0.0086 | 0.124 ± 0.004 | 0.135 ± 0.0057 | 0.119 ± 0.0043 | 0.27 ± 0.095 | 0.176 ± 0.0063 | 0.176 ± 0.012 | 0.544 ± 0.059 | 0.393 ± 0.012 | 0.277 ± 0.015
2 | CCC(=O)OCC(=O)[C@@]1(OC(=O)CC)[C@@H](C)C[C@H]2[C@@H]3CCC4=CC(=O)C=C[C@]4(C)[C@@]3(Cl)[C@@H](O)C[C@@]21C [Beclomethasone dipropionate] | 0.216 ± 0.0072 | 0.31 ± 0.028 | 0.28 ± 0.018 | 0.179 ± 0.013 | 0.12 ± 0.013 | 0.167 ± 0.0041 | 0.246 ± 0.032 | 0.3 ± 0.031 | 0.22 ± 0.0053 | 0.248 ± 0.035 | 0.499 ± 0.027 | 0.442 ± 0.0072 | 0.247 ± 0.018
3 | COc1ccc(OC)c(C(O)CNC(=O)CN)c1 (configuration not stated) [Midodrine hydrochloride] | 0.243 ± 0.0087 | 0.291 ± 0.0075 | 0.281 ± 0.0091 | 0.204 ± 0.02 | 0.186 ± 0.0048 | 0.141 ± 0.0067 | 0.4 ± 0.017 | 0.505 ± 0.02 | 0.188 ± 0.0075 | 0.25 ± 0.046 | 0.482 ± 0.043 | 0.424 ± 0.0079 | 0.341 ± 0.008
4 | CCCSc1ccc2[nH]c(NC(=O)OC)nc2c1 [Albendazole] | 0.246 ± 0.025 | 0.274 ± 0.021 | 0.255 ± 0.0036 | 0.211 ± 0.031 | 0.1462 ± 0.00096 | 0.137 ± 0.0025 | 0.41 ± 0.017 | 0.409 ± 0.033 | 0.205 ± 0.0098 | 0.25 ± 0.025 | 0.48 ± 0.013 | 0.428 ± 0.01 | 0.419 ± 0.054
5 | O=C1c2c(O)cccc2Cc2cccc(O)c21 [Anthralin] | 0.161 ± 0.0039 | 0.159 ± 0.018 | 0.169 ± 0.017 | 0.205 ± 0.0082 | 0.151 ± 0.0087 | 0.182 ± 0.0047 | 0.22 ± 0.013 | 0.306 ± 0.13 | 0.246 ± 0.017 | 0.229 ± 0.051 | 0.339 ± 0.015 | 0.29 ± 0.034 | 0.239 ± 0.03
6 | CO[C@H]1/C=C/O[C@@]2(C)Oc3c(C)c(O)c4c(O)c(c(/C=N/N5CCN(C)CC5)c(O)c4c3C2=O)NC(=O)/C(C)=C\C=C\[C@H](C)[C@H](O)[C@@H](C)[C@@H](O)[C@@H](C)[C@H](OC(C)=O)[C@@H]1C [Rifampicin] | 0.0429 ± 0.0015 | 0.0442 ± 0.003 | 0.04117 ± 0.00021 | 0.0444 ± 0.0018 | 0.04127 ± 0.00012 | 0.043 ± 0.0014 | 0.0643 ± 0.011 | 0.0572 ± 0.0093 | 0.106 ± 0.094 | 0.0504 ± 0.00072 | 0.05337 ± 0.00042 | 0.0557 ± 0.00079 | 0.0524 ± 0.00092
7 | CC(C)[C@H](N)C(=O)OCCOCn1cnc2c(=O)nc(N)[nH]c21 [Valacyclovir hydrochloride] | 0.243 ± 0.0038 | 0.302 ± 0.0067 | 0.2661 ± 0.0012 | 0.22 ± 0.039 | 0.195 ± 0.0058 | 0.144 ± 0.0025 | 0.258 ± 0.006 | 0.365 ± 0.054 | 0.179 ± 0.011 | 0.186 ± 0.021 | 0.533 ± 0.17 | 0.408 ± 0.0084 | 0.369 ± 0.0047
8 | CNc1ncnc2c1ncn2[C@@H]1O[C@H](CO)[C@@H](O)[C@H]1O [N6-methyladenosine] | 0.283 ± 0.008 | 0.334 ± 0.023 | 0.263 ± 0.0068 | 0.261 ± 0.012 | 0.189 ± 0.003 | 0.15 ± 0.0032 | 0.343 ± 0.044 | 0.416 ± 0.023 | 0.21 ± 0.0029 | 0.209 ± 0.0066 | 0.539 ± 0.094 | 0.28 ± 0.065 | 0.364 ± 0.0048
9 | CN(C)CCN1C(=O)c2ccccc2N(C)c2ccccc21 [Dibenzepine hydrochloride] | 0.234 ± 0.0039 | 0.312 ± 0.018 | 0.286 ± 0.0089 | 0.185 ± 0.03 | 0.167 ± 0.0098 | 0.139 ± 0.0036 | 0.23 ± 0.059 | 0.317 ± 0.04 | 0.165 ± 0.012 | 0.187 ± 0.0044 | 0.608 ± 0.13 | 0.415 ± 0.0072 | 0.34 ± 0.015
10 | CCCCc1oc2ccccc2c1C(=O)c1cc(I)c(OCCN(CC)CC)c(I)c1 [Amiodarone hydrochloride] | 0.263 ± 0.01 | 0.325 ± 0.0083 | 0.324 ± 0.0065 | 0.193 ± 0.0069 | 0.177 ± 0.0065 | 0.153 ± 0.0059 | 0.284 ± 0.017 | 0.338 ± 0.033 | 0.185 ± 0.0075 | 0.227 ± 0.0068 | 0.58 ± 0.025 | 0.424 ± 0.057 | 0.316 ± 0.044
11 | CN1CCC[C@@H]1CCO[C@](C)(c1ccccc1)c1ccc(Cl)cc1 [Clemastine fumarate] | 0.0447 ± 0.00026 | 0.0419 ± 0.00017 | 0.0403 ± 0.0001 | 0.04353 ± 0.00025 | 0.04023 ± 0.00015 | 0.0439 ± 0.0004 | 0.0482 ± 0.0021 | 0.0504 ± 0.0026 | 0.0513 ± 0.00046 | 0.102 ± 0.085 | 0.218 ± 0.29 | 0.421 ± 0.0052 | 0.0923 ± 0.02
12 | COc1cc(NS(=O)(=O)c2ccc(N)cc2)nc(OC)n1 [Sulfadimethoxine] | 0.2298 ± 0.0014 | 0.264 ± 0.011 | 0.177 ± 0.01 | 0.2126 ± 0.0014 | 0.106 ± 0.0049 | 0.139 ± 0.0065 | 0.266 ± 0.0084 | 0.403 ± 0.025 | 0.192 ± 0.0042 | 0.213 ± 0.015 | 0.46 ± 0.053 | 0.425 ± 0.0055 | 0.332 ± 0.031
13 | C[C@H]1O[C@@H](O[C@H]2[C@@H](O)C[C@H](O[C@H]3[C@@H](O)C[C@H](O[C@H]4CC[C@@]5(C)[C@H](CC[C@@H]6[C@@H]5C[C@@H](O)[C@]5(C)[C@@H](C7=CC(=O)OC7)CC[C@]65O)C4)O[C@@H]3C)O[C@@H]2C)C[C@H](O)[C@@H]1O [Digoxin] | 0.232 ± 0.0079 | 0.282 ± 0.01 | 0.275 ± 0.0083 | 0.2 ± 0.0092 | 0.176 ± 0.0061 | 0.136 ± 0.0037 | 0.28 ± 0.057 | 0.413 ± 0.046 | 0.196 ± 0.016 | 0.236 ± 0.045 | 0.617 ± 0.038 | 0.414 ± 0.0055 | 0.329 ± 0.044
14 | Nc1ccc(O)c(C(=O)O)c1 [Mesalamine] | 0.2446 ± 0.0018 | 0.287 ± 0.014 | 0.278 ± 0.0044 | 0.2 ± 0.011 | 0.21 ± 0.0038 | 0.144 ± 0.0074 | 0.339 ± 0.052 | 0.362 ± 0.061 | 0.195 ± 0.024 | 0.213 ± 0.021 | 0.554 ± 0.11 | 0.416 ± 0.0084 | 0.363 ± 0.011
